TDP1 cell noCPT – qHTS for Inhibitors of human tyrosyl-DNA phosphodiesterase 1 (TDP1): qHTS in cells in absence of CPT; DT40 Tdp1-/- hTDP1 cells, no CPT, ATP luminescence, 48 h; Potency, µM (titrated, usually from 46.2 µM), inactives show at the highest dose activity change, negative = growth inhibition, hits mostly inhibitors; 15% of 420,000 active; AID 686978, 2013; further: potency means the concentration at half of the fitted maximal effect; nearly all actives have a fitted effect of over 55% in size
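DT40 Tdp1-/-;hTDP1 cells, no CPT (DMSO vehicle only), 400 cells/well; compounds pin-transferred; ≥48 hr, 37 °C; CellTiter-Glo 30 min RT dark, luminescence read.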
IL-1B inflam inh – inhibitors of inflammasome signaling (IL-1 beta secretion); THP-1 LPS/ATP IL-1B secretion, AlphaLISA, 16 h; hits give low values; activity change, % at 57.5 µM; 4.7% of 360,000 active; AID 743279; in the data active means activity change below about -50%; inconclusive means mostly about -30% to -49%
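Secreted IL-1B measured by AlphaLISA bead assay after 16 h compound exposure of THP-1 cells; compounds (final up to 57.5 uM) added 1 h before LPS (250 ng/mL) and ATP (1.25 mM) stimulation; lower signal means less secretion.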
HT1080 IDH1KD tx – HT-1080 IDH1 knockdown cell toxicity (counter line) | Potency, µM (series often up to 46.1 µM), for inactives: at the top dose activity, negative = toxicity, actives largely listed as cytotoxic | HT-1080 IDH1 knockdown viability, ATP luminescence, 48 h | 2% of 360,000 active | AID 686971;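 further: potency means the concentration at half of the fitted maximal effect; 0% = DMSO wells and -100% = cell-free medium wells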
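After a 2 h attachment period, IDH1KD HT-1080 cells took pin-transferred compound for 48 h at 37 °C; ATP-based luminescence after 10 min room-temperature reagent incubation reported viability.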
TDP1 cell CPT – DT40-hTDP1 cell growth loss with CPT; chicken DT40 Tdp1-/-;hTDP1 cells + 20 nM CPT, ATP luminescence, 48 h; 12% of 420,000 active; AID 686979; Potency, µM (top dose mostly 46.2 µM), without a hit: at the top dose activity change, negative = growth inhibition, usual class: inhibitors; further: potency means the concentration at half of the fitted maximal effect; nearly all actives have a fitted effect of over 55% in size
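Chicken DT40 Tdp1-/- cells complemented with human TDP1, 400 cells/well, exposed to compounds plus 20 nM camptothecin for at least 48 h at 37 C; viability read as ATP content by CellTiter-Glo luminescence.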
HT1080NT lethal – kills 2HG-producing HT-1080-NT fibrosarcoma cells. HT-1080-NT fibrosarcoma viability, CellTiter-Glo ATP luminescence, 48 h. Potency, µM (highest dose often 46.1 µM), inactives show at the top dose activity, negative = less viability, hits mostly cytotoxic. 1.6% of 360,000 active. AID 686970;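 further: NT is the 2HG producing partner of a matched IDH1 knockdown line; potency means the concentration at half of the fitted maximal effect; 0% = DMSO-treated cells and -100% = media-only wells without cells; nearly all actives have a fitted effect of over 55% in size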
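Toxicity toward the 2HG-producing NT line was scored as %Activity, normalised to DMSO and no-cell wells, from CellTiter-Glo luminescence after 48 hours' treatment.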
Starred values were filed as active, the others as inactive; ? = inconclusive; / = no result given. An excerpt weighted towards active compounds, which were near 19% of everything screened. Unless noted, the call rests on the fitted dose curve; in most records, active means well fitted curve in the direction sought with a large enough effect; inconclusive means small, poorly fitted or top-dose-only effect, or another doubt; inactive means no such curve, though single readings can be large; an effect the other way counts as inactive or inconclusive. Unless noted, on the % scale 0 is the no-effect control and ±100 the full control effect.

SMILES	TDP1 cell noCPT	IL-1B inflam inh	HT1080 IDH1KD tx	TDP1 cell CPT	HT1080NT lethal
COc1ccc(N2CCN(C3CCCN(C(=O)C4=C(C)OCCO4)C3)CC2)cc1 (configuration not stated)	-17%	14	1%	14%	0%
CN(Cc1ccccc1)S(=O)(=O)c1ccc(Cl)c(C(=O)O)c1	-21%	-10	13%	-9%	0%
COc1ccccc1OCCSc1nc2ccc([N+](=O)[O-])cc2s1	?	-16	-12%	?	-5%
O=C(Nc1nc(-c2ccccn2)cs1)c1cccc(S(=O)(=O)N2CCOCC2)c1	2.9µM*	119	?	4.1µM*	-23%
COc1cccc(NC(=O)COC(=O)COc2cccc3c2OC(C)(C)C3)c1	-9%	13	1%	-16%	3%
COc1ccc2c(c1OC)C(=O)N1N=C(c3ccc(F)cc3)CC21 (configuration not stated)	16µM*	1	2%	?	-2%
Cn1c(=O)c2c(nc(SCc3cccnc3)n2Cc2ccc(F)cc2)n(C)c1=O	23µM*	10	9%	21µM*	0%
COc1ccc(C(=O)NCC(=O)NCC2COc3ccccc3O2)cc1 (configuration not stated)	-12%	8	2%	0%	-2%
O=C(NCc1ccccc1Cl)C(=O)c1cn(CC(=O)N2CCOCC2)c2ccccc12	?	-5	-2%	-18%	-4%
CC(=O)c1ccc(NC(=O)CNc2cc(S(=O)(=O)N3CCOCC3)ccc2N2CCCC2)cc1	26µM*	-17	5%	16µM*	-10%
CCn1cc(-c2cc(C(=O)O)c3ccccc3n2)cn1	?	38	?	9.2µM*	-31%
O=C(Nc1ccc(N2CCCC2)cc1)c1cc(Br)ccc1Cl	4.6µM*	-24	?	3.7µM*	?
Brc1cccc(-c2cnco2)c1	2%	-11	1%	-5%	0%
O=C(CN1CCN(c2nc(-c3ccccc3)cs2)CC1)NNC(=O)c1ccc(Br)cc1	-23%	22	-9%	?	1%
CC1CC(C)CN(S(=O)(=O)c2ccc3c(c2)CC(C)N3C(=O)C2CC2)C1 (configuration not stated)	15µM*	-5	-7%	18µM*	-3%
CC(=O)c1ccc(OCCCN2CCCCC2)cc1	-2%	24	6%	-6%	0%
CCOc1cccc2sc(N(Cc3cccnc3)C(=O)c3ccc(C#N)cc3)nc12	23µM*	/	/	18µM*	/
CC(C)(C)c1ccc(-n2nc(C#N)c(Cl)cc2=O)cc1	2.9µM*	-97*	3.3µM*	3.7µM*	7.3µM*
O=C(/C=C/c1ccc(N2CCC(c3ccccc3)=N2)cc1)c1ccccc1	-28%	-94*	-9%	?	9%
CCOc1ccc(N(CC(=O)N2CCN(c3ccc(F)cc3)CC2)S(=O)(=O)c2c(C)noc2C)cc1	?	-24	-7%	26µM*	-2%
CCOc1cccc(C(=O)Nc2c(C(=O)c3ccc(OC)cc3)oc3ccccc23)c1	15%	/	/	-4%	/
CCn1c(SCc2ccc(Cl)cc2)nc2nc3c(cc2c1=O)CCCC3	?	?	-18%	?	1%
NC(=O)CSc1nc2cc3c(cc2c(=O)n1CCCCCC(=O)NCc1ccc2c(c1)OCO2)OCO3	-23%	/	/	10%	/
O=C(NCc1ccccc1)C12CN(Cc3ccccc3)CC1C(c1cccc([N+](=O)[O-])c1)=NO2 (configuration not stated)	23µM*	?	0%	?	-7%
CC(=O)O[C@@H]1C[C@H]2C(C)(C)C(=O)C=C[C@]2(C)[C@H]2CC[C@@]3(C)[C@H](c4ccoc4)OC(=O)[C@H]4O[C@]43[C@@]21C	?	4	?	?	?
CC(=O)Nc1ccc(N=C(C2=C(O)c3ccccc3C2=O)c2ccccc2)cc1	?	-12	?	3.3µM*	-25%
O=C(c1ccncc1)N1CCC2(CCCN(Cc3ccncc3)C2)CC1	-12%	/	/	4%	/
COc1ccccc1NC(=O)C(=O)N/N=C/c1ccc([N+](=O)[O-])s1	?	-11	0%	12µM*	14%
